Test results reported in the supplement of paper PMC7156485.

system: TDF; test: H1.0 immunofluorescence intensity relative to DMSO (% of DMSO); higher = stronger H1.0 induction, active = 120 or more; settings: concentration: 10 µM; 24 h
Method in brief: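 For HCC1569 and TDF cells, compounds at 10 µM were applied for 24 h at 37 °C in triplicate in 384-well plates. Cells were fixed in 3.7% formaldehyde, stained for H1.0 and with DAPI, and imaged at ×10 over six fields per well. The endpoint, H1.0 nuclear intensity or cell number, is shown as percent of the plate control using the median of replicates. Positional effects were smoothed for HCC1569 only.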
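Further: TDF is a line of transformed human dermal fibroblasts of mesenchymal origin.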

H1.0 immunofluorescence intensity, inactive:
O.Oc1cc(O)c2c(c1)OC(c1ccc(O)c(O)c1)C(O)C2 (single isomer, unassigned; (+)) [(+)-Catechin Hydrate] 90.6
Nc1c(C(=O)O)c2nc3c(C(=O)O)cccc3oc-2cc1=O [2-amino-3-oxo-3H-phenoxazine-1,9-dicarboxylic acid] 110
C=C1CCC(O)CC1=CC=C1CCCC2(C)C1CCC2C(C)CCC(O)C(C)(C)O [24(R),25-Dihydroxyvitamin D3] 101
CCCCCC(O)C=CC=CCC=CCCCCC(=O)O (stereo not given) 97.2
C=CC1CN2CCC1CC2C(O)c1ccnc2ccc(OC)cc12.C=CC1CN2CCC1CC2C(O)c1ccnc2ccc(OC)cc12.O=S(=O)(O)O (stereo not given) [Quinine sulfate] 92.8
Cc1ccccc1C=CC1=NCCN1.O=C(O)C(=O)O [Metrazoline oxalate] 102
O=C(C=CC=Cc1ccc2c(c1)OCO2)N1CCCCC1 [Piperine] 96.8
Fc1ccc(Cl)cc1-c1nc(Nc2ccncc2)c2nccnc2n1 98.2
Cl.Cl.Nc1nccc(-c2c(-c3ccc(F)cc3)ncn2C2CCCCC2)n1 79.8
CCCCOC(=O)NC(=O)C1c2ccccc2Oc2ccccc21 [butyl 9H-xanthen-9-ylcarbonylcarbamate] 90.1
Cl.NC(N)=NC(N)=Nc1cccc(Cl)c1 [1-(m-Chlorophenyl)-biguanide hydrochloride] 93.4
CCCCCC=CCC(O)C=Cc1cccc(CC(O)CCCCO)n1 (stereo not given) 95.9
O=C(O)CP(=O)(O)O [Phosphonoacetic acid] 95.9
O=C1C(=Cc2ccc(O)c(O)c2)Oc2c1ccc(OC1OC(CO)C(O)C(O)C1O)c2O (stereo not given) [Maritimein] 102
Cl.O=C(NCCCCN1CCN(c2cccc(Cl)c2Cl)CC1)c1ccc2c(c1)Cc1ccccc1-2 96.4
O=C(NOCC1CC1)c1ccc(F)c(F)c1Nc1ccc(I)cc1Cl 93.3
Cl.O.O=C(O)CN(CCN(CC(=O)O)Cc1ccccc1O)Cc1ccccc1O 108
O=C(Cc1ccc(Cl)c(Cl)c1)OCCN1CCCC1.O=C(O)C(=O)O [AC 915 oxalate] 92.1
CCCCCCCCC=CCCCCCCCC(=O)NCCO [N-Oleoylethanolamine] 98.4
CC(Cc1ccccc1)(NC(=O)CN)c1ccccc1.Cl (stereo not given) 103
COc1cccc(OC)c1OCCNCC1CSc2ccccc2O1.Cl (stereo not given) [Benoxathian hydrochloride] 91.8
O=c1c(O)c(-c2ccc(O)cc2O)oc2cc(O)cc(O)c12 [Morine] 95
CC(C)(C)NCC(O)c1ccc(O)c(CO)c1.CC(C)(C)NCC(O)c1ccc(O)c(CO)c1.O=S(=O)(O)O (stereo not given) [Albuterol hemisulfate] 92.5
Nc1nc(N)nc(-c2cc(Cl)ccc2Cl)n1 [Irsogladine] 94.5
COc1cc(C2Oc3cc(C4Oc5cc(O)cc(O)c5C(=O)C4O)ccc3OC2CO)ccc1O (stereo not given) [Silymarin] 95.5
CN(C)CCCOc1nn(Cc2ccccc2)c2ccccc12 [Benzydamine] 104
COc1cc2c3cc1Oc1cc(ccc1O)CC1c4c(cc(OC)c(O)c4Oc4ccc(cc4)CC3N(C)CC2)CC[N+]1(C)C.Cl.[Cl-] (single isomer, unassigned; (+)) [(+)-Tubocuraraine chloride] 93.2
N#Cc1cnc2cnc(NCc3cccnc3)cc2c1Nc1ccc(F)c(Cl)c1 [Tpl2 Kinase Inhibitor] 92.6
COc1cc2c(cc1OC)-c1cc(=Nc3c(C)cc(C)cc3C)n(C)c(=O)n1CC2.Cl [Trequinsin.HCl] 92.8
Cn1c(=O)c2[nH]cnc2n(C)c1=O [Theophylline] 97
Cl.Cl.Fc1ccc(C(c2ccc(F)cc2)N2CCN(CC=Cc3ccccc3)CC2)cc1 [Flunarizine.2HCl] 92.2
NS(=O)(=O)c1cccc2c1c([N+](=O)[O-])cc1nc([O-])c([O-])nc12.[Na+].[Na+] [NBQX disodium] 93.8
COc1cc(CCC(C)=O)ccc1O [Vannilylacetone] 95.6
COc1ccc(Cl)cc1C(=O)NCCc1ccc(S(=O)(=O)NC(=O)NC2CCCCC2)cc1 [Glibenclamide] 93.9
Cl.NOCC(=O)O.NOCC(=O)O [O-(Carboxymethyl)hydroxylamine hemihydrochloride] 99.1
O=c1cc(-c2ccc(O)cc2)oc2c(C3OC(CO)C(O)C(O)C3O)c(O)cc(O)c12 (stereo not given) [Vitexin] 99.5
CCOC(=O)C(CCc1ccccc1)NC(C)C(=O)N1Cc2ccccc2CC1C(=O)O (stereo not given) [Quinapril] 101
Cc1cc2cc3c(C)cc(=O)oc3c(C)c2o1 [4,5',8-Trimethylpsoralen] 97.2

H1.0 immunofluorescence intensity, active:
CSc1cccc(Nc2ncc3cc(-c4c(Cl)cccc4Cl)c(=O)n(C)c3n2)c1 145
C[C@@H](Oc1cc(-c2cnn(C3CCNCC3)c2)cnc1N)c1c(Cl)ccc(F)c1Cl 161
